Assay outcomes: PubChem BioAssay, Buhrlage Lab, Dana-Farber Cancer Institute and Novartis Institutes for BioMedical Research (Cambridge, Mass)
USP17 block – inhibitors of human USP17 deubiquitinase | A8MUK1 | purified USP17, Ub-rhodamine cleavage fluorescence, 3 h | inhibition, % at 50 µM | 47,000 tested, 6.5% active | AID 1645855
USP8 block – blocks human USP8 ubiquitin-rhodamine cleavage. inhibition, % at 20 µM. purified USP8, Ub-rhodamine cleavage fluorescence, 30 min. AID 1645853. 47,000 tested, 4.2% active
USP30 block – inhibitors of human USP30 deubiquitinase; Q70CQ3; purified USP30, Ub-rhodamine cleavage fluorescence; inhibition, % at 25 µM; 47,000 tested, 5.3% active
OTUD3 block – inhibitors of human OTUD3 deubiquitinase; Q5T2D3; purified OTUD3, Ub-rhodamine fluorescence, 2 h; inhibition, % at 25 µM; 47,000 tested, 0.7% active
USP28 block – blocks human USP28 ubiquitin-rhodamine cleavage. 47,000 tested, 3% active. purified USP28, Ub-rhodamine cleavage fluorescence, 30 min. inhibition, % at 25 µM. Q96RU2
Target sequence (Q96RU2 whole entry, looked up): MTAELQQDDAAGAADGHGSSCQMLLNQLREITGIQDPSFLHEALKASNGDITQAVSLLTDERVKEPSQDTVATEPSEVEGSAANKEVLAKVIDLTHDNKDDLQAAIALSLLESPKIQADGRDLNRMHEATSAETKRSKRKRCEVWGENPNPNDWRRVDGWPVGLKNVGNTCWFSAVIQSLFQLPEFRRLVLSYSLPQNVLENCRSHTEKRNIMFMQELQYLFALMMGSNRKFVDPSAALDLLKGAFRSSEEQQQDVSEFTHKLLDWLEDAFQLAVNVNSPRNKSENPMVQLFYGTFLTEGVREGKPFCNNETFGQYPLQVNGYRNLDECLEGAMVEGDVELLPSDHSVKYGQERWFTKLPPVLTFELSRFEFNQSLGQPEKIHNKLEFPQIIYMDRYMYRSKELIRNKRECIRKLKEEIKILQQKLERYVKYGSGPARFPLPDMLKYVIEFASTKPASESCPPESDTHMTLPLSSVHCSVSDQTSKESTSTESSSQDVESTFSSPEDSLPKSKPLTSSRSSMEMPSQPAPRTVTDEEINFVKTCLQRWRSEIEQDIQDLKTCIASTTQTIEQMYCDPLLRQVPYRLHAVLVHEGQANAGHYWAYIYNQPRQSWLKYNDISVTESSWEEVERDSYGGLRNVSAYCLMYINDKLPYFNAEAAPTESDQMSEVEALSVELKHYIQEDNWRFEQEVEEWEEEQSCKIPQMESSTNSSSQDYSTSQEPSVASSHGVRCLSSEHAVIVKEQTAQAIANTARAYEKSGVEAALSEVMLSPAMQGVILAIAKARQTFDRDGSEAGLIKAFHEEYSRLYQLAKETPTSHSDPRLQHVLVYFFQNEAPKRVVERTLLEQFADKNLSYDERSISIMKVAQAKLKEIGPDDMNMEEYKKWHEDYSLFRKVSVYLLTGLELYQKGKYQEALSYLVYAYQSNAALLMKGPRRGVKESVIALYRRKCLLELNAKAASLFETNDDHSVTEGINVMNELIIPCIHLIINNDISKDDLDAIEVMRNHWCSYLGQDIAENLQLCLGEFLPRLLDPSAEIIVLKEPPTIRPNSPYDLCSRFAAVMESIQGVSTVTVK
Numbers stand for hits; i = inactive. Shown are actives, neighbours in structure and some others; about 13% of the full set was active somewhere. No stated cut-off is given here; in the data, active means inhibition above about 30%; inactive means the rest.

SMILES | USP17 block | USP8 block | USP30 block | OTUD3 block | USP28 block
Cn1cc(CN2C[C@H](OCc3cccnc3)[C@H]3OCCC[C@H]32)cn1 | i | i | i | i | i
CCCCCCC(O)CCCCCC/C=C/[C@H](O)[C@@H](OC(C)=O)[C@H](O)[C@H](N)C(=O)O (stereo not given in full) | 35 | i | i | i | i
CCn1cc(-c2c(C#N)c(N)nc3c2CCCCCC3)c(C)n1 | i | i | i | i | i
CO[C@H]1[C@@H](O)[C@H](C)O[C@H](O[C@H]2[C@H](Oc3cccc4c(O)c5c(=O)oc6ccc(C)c7c(=O)oc(c34)c5c67)O[C@H](C)[C@H](O)[C@@H]2O)[C@@H]1O | 78 | i | i | 51 | 65
CO[C@H](c1ccccc1)[C@@H]1NC(=O)[C@H](C)NC(=O)[C@H](C[C@@H](C)CO)N(C)C(=O)[C@H]([C@H](O)c2cn(C(C)(C)[C@@H]3CO3)c3ccccc23)NC(=O)[C@H]([C@H](C)C=C(C)C)NC(=O)[C@H](CC(C)C)N(C)C(=O)[C@H](C(C)C)NC1=O | 33 | i | i | i | i
CN(C)[C@@H]1C(=O)C(C(N)=O)=C(O)[C@@]2(O)C(=O)C3=C(O)c4c(O)cccc4[C@@](C)(O)C3[C@H](O)[C@@H]12 (stereo not given in full) | 84 | 50 | 50 | 90 | 87
N=C1c2ccccc2CN1c1ccc(F)c(Cl)c1 | i | i | i | i | i
COC(=O)[C@]1(O)O[C@@]2(C(=O)OC)c3c(oc4cc(C)cc(O)c4c3=O)[C@H]3c4c(oc5cc(C)cc(O)c5c4=O)C[C@H]1[C@H]32 | 53 | i | i | 32 | i
CC(C)=CCc1cccc2[nH]c3c(c12)C[C@@H]1CC[C@@]2(O)[C@@]45O[C@@H]4[C@@H]4O[C@H](C=C(C)C)OC(C)(C)[C@H]4O[C@H]5CC[C@]2(C)[C@@]31C | i | i | i | i | i
CC(C)=CCC[C@H](C(=O)O)[C@@H]1CC[C@]2(C)C3=C(CC[C@@]12C)[C@@]1(C)CCC(=O)C(C)(C)C1CC3 (stereo not given in full) | 36 | i | 32 | i | i
CN(C[C@H]1CN2CC[C@H]1C[C@@H]2CNC(=O)Nc1cccc(F)c1)c1ccccc1 | i | i | 40 | i | i
COc1oc(C2C\C(=C/C(C)=C/C(C)=C/C(C)=C/c3ccc([N+](=O)[O-])cc3)CO2)c(C)c(=O)c1C (stereo not given) | i | i | i | i | i
Cn1nc(-c2ccco2)cc1[C@H]1CN2CC[C@H]1C[C@@H]2CNC(=O)Nc1cccc(C#N)c1 | i | i | i | i | i
CC1CCN(C[C@H]2CN3CC[C@H]2C[C@@H]3CNC(=O)Nc2ccccc2)CC1 | i | i | i | i | i
